The results in this text go back to PubChem BioAssay AID720541 (National Center for Advancing Translational Sciences (NCATS), 2013).

The whole screen tested about 1,300 compounds, of which about 420 (32%) were called active. Inconclusive results (about 32%) are left out. Calls come from the whole dose curve; as a rule, active = well fitted inhibition curve with a large enough effect; inconclusive = small, poorly fitted or top-dose-only effect; inactive = no such curve, though single readings can be large or run the other way. The list shows a part of the results.
Potency is the fitted concentration of half-maximal effect.

The target in this test is C-terminal-binding protein 1 (Homo sapiens) (UniProt Q13363). Nature of the test: qHTS for Inhibitors of the Phosphatase Activity of Eya2: Carboxyl-terminal binding protein (CtBP) Counterscreen for Cherry-picked Compounds. Note: nearly all actives have a fitted effect of over 65% in size. As to conditions: purified protein-protein binding, AlphaScreen, 3 h; series mostly up to 46.1 µM. The gist of the method:
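Cherry-picked compounds (final 2.5 nM–46 uM) were incubated 2 h at RT with 25 nM CtBP-6xHIS and 25 nM GST-E1A. Alpha beads (20 ug/mL) were then added for 1 h, light-protected; DMSO and E1A peptide inhibitor wells set the normalization.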
(In qHTS, concentration-response curves come from the screen itself.)
`Cc1ccc(C(=O)Oc2ccc(C(=O)COC(=O)c3cnccn3)cc2)cc1`: the Potency entry was “inactive”.

Take `COc1ccc(N(CC(=O)N2CCCCC2)S(=O)(=O)c2c(C)nn(C)c2C)cc1`: the Potency result was “inactive”.

For `COc1ccc(N2CCN(Cc3ccc(Br)s3)CC2)cc1`, the Potency is 15.1 µM (active).

As for `O=C(N[C@@H]1CC[C@H](CCn2cc(-c3ccccn3)nn2)O[C@@H]1CO)c1ccncc1`, the Potency is 12 µM (active).

Take `COc1cc(N(C(C)=O)c2ccc(O)c(C(=O)O)c2)c2ncccc2c1`: the Potency was 8.49 µM (active).

Turning to `O=C1c2ccccc2C(=O)N1CCCc1cn(C[C@H]2CC[C@@H]([C@@H]3CC[C@H](Cn4cc(CCCN5C(=O)c6ccccc6C5=O)nn4)O3)O2)nn1`, the Potency entry was “inactive”.

`CC(=O)Oc1ccc(C(=O)OCC(=O)c2c(N)n(C)c(=O)n(C)c2=O)cc1OC(C)=O`: the Potency was 6.01 µM (active).

`CN(C)c1ccc(/C=C2\c3ccccc3-c3ccc(N(C)C)cc32)cc1`: the Potency was 5.36 µM (active).

As to `Cc1ccccc1NC(=O)C1CCN(C(=O)N2CCOc3ccccc32)CC1`, the Potency result was “inactive”.

Take `COc1ccccc1CNC(=O)c1ccc2c(=O)n(CCCN3CCCC3=O)c(=S)[nH]c2c1`: the Potency entry is “inactive”.

On to `c1ccc2c(c1)nc(Nc1ccc(N3CCCCC3)cc1)c1nncn12`, for which the Potency was 15.1 µM (active).

As to `Cc1[nH]n(-c2cccc3ccccc23)c(=O)c1C=Nc1ccc2[nH]c(=O)[nH]c2c1`, the Potency was 7.57 µM (active).

As to `Cc1cccn2c(=O)c3cc(S(=O)(=O)c4ccc(F)cc4)c(=N)n(Cc4ccco4)c3nc12`, the Potency entry was “inactive”.

Take `Nc1[nH]nc2ncc3cc4ccccc4nc3c12`: the Potency is 10.7 µM (active).

Regarding `O=C(NCCCNC1CCCCC1)c1ccc(/C=N/O)nc1`, the Potency was 13.5 µM (active).

On to `Cc1cc(O)cc(O)c1/C=N/NC(=O)c1ccc2c(c1)OCCO2`, for which the Potency is 8.49 µM (active).

Take `CCc1ccc(N=C2NC(=O)/C(=C/c3cc(OC)c(O)c(OC)c3)S2)cc1`: the Potency is 19 µM (active).

Turning to `COc1cccc(C=NCC(C)N=Cc2cccc(OC)c2O)c1O` (stereo unspecified), the Potency was 16.9 µM (active).

Turning to `Cc1cc(C(=O)COC(=O)c2ccc(O)cc2)c(C)n1CCc1ccc(F)cc1`, the Potency result is “inactive”.

As for `CCOc1cc(C=NNC(=O)c2cccc(S(=O)(=O)N3CCCC3)c2)ccc1O`, the Potency is 7.57 µM (active).

With `CC1(C)CC(=O)c2c(oc3ccc(NS(=O)(=O)c4cccc5cccnc45)cc23)C1`, the Potency entry was “inactive”.

`CCN1C(=O)/C(=C2/C=Cc3ccccc3N2CC)SC1=S`: the Potency is 4.26 µM (active).

Turning to `Cc1ccc(S(=O)(=O)N2CCOCC2)cc1NC(=O)CSc1nnc2cc(C)c3ccccc3n12`, the Potency was 13.5 µM (active).

As to `O=C1C(NS(=O)(=O)c2cccs2)=C(N2CCN(Cc3ccccc3)CC2)C(=O)c2ccccc21`, the Potency is 10.7 µM (active).

With `O=C(O)C1=NN(c2cc(Cl)c(S(=O)(=O)O)cc2Cl)C(=O)C1`, the Potency result was “inactive”.

As to `O=C(Oc1ccc(=O)n(-c2ccccc2)n1)c1ccc(F)cc1`, the Potency entry is “inactive”.
